Reference: PubChem BioAssay (NCI)
The panel holds about 83,000 compounds, 20% with a hit somewhere; the sample as a whole holds those more often.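 Values shown are percent growth following 48 h exposure of cells in 96-well plates to a single concentration of compound; below 10 was considered active.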 A number with no mark means an inactive call. Active and inactive are the calls of the source.

Columns and labels:
Assay in all cases: NCI-60 one-dose screen, 48 h (100 = growth as untreated, 0 = no growth, -100 = all killed)
Conditions in all cases: 10 µM
RPMI-8226 leukemia = test system: RPMI-8226 leukemia
OVCAR-8 ovarian = test system: OVCAR-8 ovarian
OVCAR-5 ovarian = test system: OVCAR-5 ovarian
OVCAR-4 ovarian = test system: OVCAR-4 ovarian
SK-OV-3 ovarian = test system: SK-OV-3 ovarian
IGROV1 ovarian = test system: IGROV1 ovarian
OVCAR-3 ovarian = test system: OVCAR-3 ovarian
HS 578T breast = test system: HS 578T breast
NCI/ADR-RES ovarian = test system: NCI/ADR-RES ovarian
T-47D breast = test system: T-47D breast
BT-549 breast = test system: BT-549 breast
MDA-MB-435 melanoma = test system: MDA-MB-435 melanoma
SW-620 colon = test system: SW-620 colon
MCF7 breast = test system: MCF7 breast
HCT-116 colon = test system: HCT-116 colon
HCC-2998 colon = test system: HCC-2998 colon
KM12 colon = test system: KM12 colon
MDA-MB-468 breast = test system: MDA-MB-468 breast

Compound	growth (RPMI-8226 leukemia)	growth (OVCAR-8 ovarian)	growth (OVCAR-5 ovarian)	growth (OVCAR-4 ovarian)	growth (SK-OV-3 ovarian)	growth (IGROV1 ovarian)	growth (OVCAR-3 ovarian)	growth (HS 578T breast)	growth (NCI/ADR-RES ovarian)	growth (T-47D breast)	growth (BT-549 breast)	growth (MDA-MB-435 melanoma)	growth (SW-620 colon)	growth (MCF7 breast)	growth (HCT-116 colon)	growth (HCC-2998 colon)	growth (KM12 colon)	growth (MDA-MB-468 breast)
Nc1nc(Nc2ccc(Cl)cc2)nn1Cc1cccc(Br)c1	29.1%	54.9%	49.7%	46.8%	47.2%	13%	47.7%	18.2%	25.7%	19.3%	34.2%	36.7%	61.9%	18.2%	35.2%	5.71% (active)	16.7%	28.1%
COc1cc(/C=C/C(=O)c2ccc(S(=O)(=O)NCCNc3nc(Nc4ccc(F)cc4)nc(N(C)C)n3)cc2)cc(OC)c1OC	7.35% (active)	-65% (active)	-23.4% (active)	22.8%	109%	-48.9% (active)	-88.1% (active)	67.3%	46.6%	26.2%	-9.95% (active)	-24.8% (active)	1.12% (active)	-76.1% (active)	-69.6% (active)	-99% (active)	-81.1% (active)	-50.5% (active)
C=C(C)[C@@H]1CC[C@]2(C)[C@H](CC=C3[C@@H]4CC(C)(C)CC[C@]4(C(=O)N4CCOCC4)CC[C@]32C)[C@@]1(C)CCCN	-51.2% (active)	-66.3% (active)	-98.9% (active)	-89.4% (active)	-94.6% (active)	-91.2% (active)	-84.8% (active)	-63.4% (active)	-59.8% (active)	-88.1% (active)	-85.3% (active)	–	-65.1% (active)	-70.7% (active)	-54.2% (active)	-81.1% (active)	-82.3% (active)	-96% (active)
Cc1ccc(-c2cc(-c3cc4ccccc4nc3Cl)[nH]c(=S)n2)cc1	64.6%	68.2%	87%	80.6%	74.2%	58.7%	68.4%	32.2%	42%	57.3%	7.67% (active)	-1.81% (active)	78.4%	47.5%	64.5%	77.3%	61.6%	11.7%
Cc1noc2c(Cc3ccccc3)nn(CC(=O)N/N=C/c3ccc(Cl)cc3)c(=O)c12	75.5%	8% (active)	66%	-59.5% (active)	33.9%	41%	-31.8% (active)	4.07% (active)	53.2%	9.05% (active)	–	75.8%	51.7%	51.9%	26.4%	79.7%	72.6%	81%
O=C(c1ccc([N+](=O)[O-])c([N+](=O)[O-])c1O)n1[nH]c(=O)c2ccccc2c1=O	26.6%	55.5%	110%	78.3%	102%	94.6%	25.8%	77.4%	35.5%	49.8%	–	53.7%	35.7%	30.5%	30.1%	106%	72.3%	0.114% (active)
COc1ccc(N(C)c2cc(C#N)nc3ccccc23)cc1/C=C/C(=O)NO	5.81% (active)	-37.9% (active)	-46.2% (active)	7.41% (active)	-22.7% (active)	-57.4% (active)	-43.4% (active)	-18.2% (active)	-41.9% (active)	-10.8% (active)	-49.4% (active)	–	-37.5% (active)	-20.8% (active)	-9.52% (active)	-94.8% (active)	-37.1% (active)	-86.1% (active)
S=c1nc(-c2ccccc2)cc(-c2cc3ccccc3nc2Cl)[nH]1	76.3%	76.1%	110%	91.7%	75%	82.8%	76.7%	57.6%	49.1%	78.1%	–	-10.8% (active)	48.3%	45.1%	31.5%	104%	64.2%	66.8%
COc1ccc(-c2ccc(/C=N/NC(=O)c3[nH]c4ccc(Br)cc4c3-c3ccccc3)s2)cc1	57.7%	51.9%	12.8%	79.6%	117%	110%	97.5%	54%	59.9%	72%	117%	107%	44.8%	6.19% (active)	37.5%	112%	85.5%	76.6%
CO[C@H]1CSS[C@@H]1Cn1nc(-c2ccc(Oc3ccccc3)cc2)c2c(N)ncnc21	36.4%	48.2%	28.5%	50.2%	-1.28% (active)	29.4%	61.2%	28.4%	42.6%	2.61% (active)	4.49% (active)	–	66.4%	10.2%	7.35% (active)	14%	17.5%	-21.2% (active)
O=C1NC(=NC23CC4CC(CC(C4)C2)C3)N/C1=C\c1ccc2ncsc2c1	-14.7% (active)	10.5%	-7.67% (active)	8.44% (active)	25.1%	4.69% (active)	-6.21% (active)	-0.802% (active)	-10.5% (active)	-0.474% (active)	-11.5% (active)	–	5.03% (active)	-9.76% (active)	14.1%	16.2%	2.26% (active)	-48.2% (active)
Cc1cc(C)nc(SCC(=O)Nc2ccc(S(N)(=O)=O)cc2)n1	99.5%	105%	107%	112%	106%	109%	113%	114%	106%	105%	–	107%	116%	96.6%	111%	109%	107%	98.2%
N#Cc1c(Cl)nc(SCc2ccc(F)cc2)nc1-c1ccc(F)cc1	91.4%	89.2%	95.6%	95%	103%	109%	111%	95.2%	86.6%	66.8%	95.4%	99.1%	98.6%	82.6%	81.5%	111%	91.6%	112%
O=C(O)CCCCCCCCCCN1C(=O)/C(=C/c2cnc(-c3ccccc3)s2)SC1=S	86.5%	61.4%	109%	96.1%	130%	95%	102%	117%	57.5%	74.2%	106%	–	44.1%	28.8%	31.8%	124%	24.6%	–
CC[C@@]1(O)C(=O)OCc2c1cc1n(c2=O)Cc2c-1nc1cc(F)c(C)c3c1c2[C@@H](N)CC3	-3.74% (active)	-38.3% (active)	-12.5% (active)	-4.52% (active)	-32% (active)	-47.8% (active)	-17.8% (active)	51.3%	-12.2% (active)	-3.93% (active)	-10.7% (active)	-41.9% (active)	8.5% (active)	8.66% (active)	0.118% (active)	-45.4% (active)	3.85% (active)	-77.2% (active)
O=C(c1ccccc1)n1ccc(-c2cc3cc(Br)ccc3oc2=O)n1	24.6%	22.5%	34.6%	26.2%	12.5%	16%	38.8%	48.5%	-2.98% (active)	1.35% (active)	–	48.9%	45.8%	-8.53% (active)	16%	17%	27.9%	-25.9% (active)
